From PubChem BioAssay AID1851 (National Center for Advancing Translational Sciences (NCATS), 2009)
“And” between values parts separate entries of the source, which are not always exact repeats. Equal entries are not always repeated. About 5,700 (36%) of roughly 16,000 compounds were called active. About 24% were inconclusive and are not listed. The list shows a part of the results. Unmarked numbers belong to inactive results. Calls come from the whole dose curve; as a rule, active = well fitted curve in the direction sought with a large enough effect; inconclusive = small, poorly fitted or top-dose-only effect, or effect the other way; inactive = no such curve, though single readings can be large or run the other way.

Molecular target: Cytochrome P450 1A2 (Homo sapiens) (UniProt P05177)
Assay: Cytochrome panel assay with activity outcomes
Conditions: recombinant CYP, pro-luciferin dealkylation, luminescence, p450-cyp1a2; series mostly up to 57.1 µM
% is set by controls: 0 for no effect and ±100 for the full control effect.

Cytochrome P450 1A2 (Homo sapiens), sequence (P05177 whole entry, looked up): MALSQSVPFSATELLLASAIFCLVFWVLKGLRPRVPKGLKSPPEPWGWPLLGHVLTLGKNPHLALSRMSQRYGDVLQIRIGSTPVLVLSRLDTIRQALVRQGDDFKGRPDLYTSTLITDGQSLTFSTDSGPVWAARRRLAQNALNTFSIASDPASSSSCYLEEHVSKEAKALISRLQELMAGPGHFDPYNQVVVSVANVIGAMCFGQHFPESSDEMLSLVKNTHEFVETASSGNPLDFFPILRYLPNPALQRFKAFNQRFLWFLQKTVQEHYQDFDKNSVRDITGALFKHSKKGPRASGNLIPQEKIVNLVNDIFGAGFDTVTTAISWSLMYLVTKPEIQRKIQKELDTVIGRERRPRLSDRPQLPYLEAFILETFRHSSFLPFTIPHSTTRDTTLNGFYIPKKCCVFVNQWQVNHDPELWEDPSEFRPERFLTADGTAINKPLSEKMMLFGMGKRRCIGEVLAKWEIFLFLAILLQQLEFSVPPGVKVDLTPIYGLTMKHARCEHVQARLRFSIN

SMILES	AC50	activity, negative = inhibition
Cc1cc(SCC(=O)c2cccs2)nc2c(C)cccc12	0.891 µM (active)	–
COCCNc1ncnc2ccc(-c3ccccc3C(F)(F)F)cc12	1.58 µM (active)	–
O=C(O)[C@@H]1[C@@H]2C[C@H]([C@@H](Br)[C@H]2N2C(=O)CCC2=O)[C@@H]1C(=O)O	–	-15.8% [at 2.29 µM]
O=C(OCc1ccc(Cl)cc1Cl)c1cccnc1Cl	1 µM (active)	–
c1ccc(CNc2ncnc3ccc(-c4ccc5c(c4)OCO5)cc23)cc1	0.2 µM (active)	–
CCNc1ncc2nc(-c3ccccc3)c(=O)n(Cc3cccs3)c2n1	0.316 µM (active)	–
CCN(CC)CCCNC(=O)CC1Sc2ccccc2NC1=O (stereo unspecified)	inactive	–
CC(=O)N1CCC[C@@]2(CCN(c3ccccc3)C2)C1	inactive	–
CC(=O)NC1(c2cccc(F)c2)CCN(CC(=O)NC2CCCCC2)CC1	inactive	–
NCCc1ccn[nH]1	inactive	–
O=C(c1cccs1)N1CCN(C(=O)C(c2ccccc2)c2ccccc2)CC1	inactive	–
CC(C)NC(=O)N1CCCC2(CCN(C(=O)c3ccncc3)CC2)C1	inactive	–
Cc1ccccc1NC(=O)CSc1nnc(-c2ccccc2)n1-c1ccccc1	inactive	–
Cn1c(=O)n(C)c2cc([N+](=O)[O-])c(N3CCN(C(=O)c4ccccc4Cl)CC3)cc21	inactive	–
Cc1ccc(C)c(CN2C(=O)C3CCCN3c3ccc(C#N)cc32)c1 (stereo unspecified)	12.6 µM (active)	–
CC1CCN(CCOc2cc(Cl)ccc2Cl)CC1	8.91 µM (active)	–
CN1Cc2c(C(=O)OC(C)(C)C)ncn2-c2ccsc2C1=O	15.8 µM (active)	–
COc1cccc(-c2cc(C(F)(F)F)nc(N3CCN(c4ccccc4)CC3)n2)c1	12.6 µM (active)	–
Cc1cnc(CNc2ncnc3ccc(-c4ccccc4C)cc23)cn1	6.31 µM (active)	–
O=C(O)C1C2C=CC3(CN(Cc4ccccn4)C(=O)C13)O2 (stereo unspecified)	inactive	–
COc1cc(/C=C(\C#N)c2nc3c(s2)CC(C)CC3)ccc1O (stereo unspecified)	1.12 µM (active)	–
Cc1cccc(-c2nsc(SCC(=O)Nc3nccs3)n2)c1	0.251 µM (active)	–

SMILES	AC50	activity, negative = inhibition
N#Cc1cccc(-c2nc(N3CCNCC3)c3ccccc3n2)c1	2.51 µM (active)	–
c1cncc(CNc2cc(-c3ccoc3)ncn2)c1	3.16 µM (active)	–
COc1ccc(NC(=O)N2CCCC3(CCN(C(=O)c4cnccn4)CC3)C2)cc1	inactive	–
COc1ccccc1CN1CCC2(CCNCC2)CC1	inactive	–
CCC(C)(C)c1ccc(Oc2cccc(C(=O)O)c2)cc1	–	-13.7% [at 11.4 µM]
O=C(O)CCC(=O)N1CCC[C@H]1C(=O)O	inactive	–
CN(C)/N=N\c1nc[nH]c1C(N)=O	inactive	–
COc1ccc(/C=N/Nc2snc(SC)c2C#N)cc1OC	0.708 µM (active)	–
CN=C(N)/N=C(\N)Nc1cc2ccccc2c2ccccc12	0.251 µM (active)	–
Cc1cc(C)n(-c2ccc(C(=O)Nc3cc(C(F)(F)F)ccc3N3CCOCC3)cc2)n1	inactive	–
Cn1cnc2c(NC3CCCC3)ncnc21	12.6 µM (active)	–
COc1ccccc1CNc1ncncc1-c1ccc(C(=O)N(C)C)cc1	12.6 µM (active)	–
Cc1ccc(SCCNC(=O)c2ccccc2)cc1	10 µM (active)	–
CC1(CCC(=O)OC2CCCCC2)OCCO1	–	-7.12% [at 11.4 µM]
Nc1ccc(N=Nc2ccc(-c3ccc(O)cc3)cc2)c2ccc(S(=O)(=O)O)cc12	–	-17.8% [at 2.29 µM]
CC1CCN(C(=O)CSc2nc3cccnc3n2C)CC1	20 µM (active)	–
CC(C)c1nnc(NC(=O)CCC(=O)N2CCN(c3ccccn3)CC2)s1	inactive	–
COc1ccc(-c2cc(C(=O)NCc3cccnc3)no2)cc1OC	20 µM (active)	–
c1ccc(SCCc2ccncc2)cc1	447 nM (active) and 200 nM (active)	–
CC(=O)Nc1ccc(N2C(=O)CC(c3ccccc3)CC2=O)cc1	inactive	–
COc1ccc2cc3cc(C(=O)NCc4ccc5c(c4)OCO5)oc3nc2c1	0.316 µM (active)	–
Cc1ccccc1-c1nccc(NCCN2CCOCC2)n1	5.01 µM (active)	–

SMILES	AC50	activity, negative = inhibition
Cc1cnc(CNc2nc(-c3ccoc3)nc3ccccc23)cn1	2 µM (active)	–
CC(C)CC(=O)Nc1ccc2c(c1)oc1ccccc12	0.794 µM (active)	–
CC[C@@]1([N+](=O)[O-])C[C@H]2C=C[C@@H]1C2	–	-12.9% [at 2.29 µM]
CCCC/C=C/C(NC(=O)Oc1cccc(C(F)(F)F)c1)c1ccccc1 (stereo unspecified)	2.51 µM (active)	–
Cc1nc2ccc(S(=O)(=O)NC(CC(C)C)C(=O)O)cc2s1 (stereo unspecified)	inactive	–
CC(=O)OC[C@@H]1O[C@@H](O/N=C2/C[C@@H](O)[C@@H](O)[C@@H]3[C@@H]4C(=O)N(Cc5ccc6c(c5)OCO6)C(=O)[C@H]4CC[C@@H]23)[C@H](OC(C)=O)[C@H](OC(C)=O)[C@@H]1OC(C)=O	–	-15% [at 11.4 µM]
COC(=O)CSc1cc(C(F)(F)F)nc(-c2ccccn2)n1	0.708 µM (active)	–
Cn1cnc([N+](=O)[O-])c1[Se]c1nc(N)nc2c1ncn2[C@@H]1O[C@@H](CO)[C@H](O)[C@@H]1O	–	-12.8% [at 2.29 µM]
Nc1ncnc2c1nc(Br)n2[C@@H]1O[C@H]2COP(=O)(O)O[C@@H]2[C@H]1O	inactive	–
CCCN1C(=O)C2(/C(=C(\O)c3ccc4c(c3)OCCO4)C(=O)C(=O)N2CCCOC)c2ccccc21 (stereo unspecified)	inactive	–
CCc1nnc(NC(=O)CSc2nc(C3CCCCC3)nc3ccccc23)s1	inactive	–
COC(=O)c1ccc(C(=O)OC)c(NC(=S)N2CCN(c3ccccc3)CC2)c1	4.47 µM (active)	–
CNc1nc(-c2cccnc2)nc2ccccc12	0.1 µM (active)	–
O=C(CCn1c(=O)[nH]c2ccsc2c1=O)Nc1ccc(F)c(F)c1	inactive	–
COc1ccc(NS(=O)(=O)c2ccc(I)cc2)cc1N1CCN(C)CC1	inactive	–
CCOC(=O)N/N=C1/C[C@@H](O)[C@@H](O)[C@@H]2[C@@H]3C(=O)N(c4cccc(Oc5ccccc5)c4)C(=O)[C@H]3CC[C@@H]12	–	-6.44% [at 11.4 µM]
N[C@H](C(=O)O)[C@H](N)C(=O)O	–	-13.3% [at 11.4 µM]
CCCCCc1nc2c(C#N)c(-c3ccc(Cl)cc3)ccn2n1	8.91 µM (active)	–
COc1cc(-c2ccc(N=Nc3ccc4c(S(=O)(=O)O)cc(S(=O)(=O)O)c(N)c4c3O)c(OC)c2)ccc1N=Nc1ccc2c(S(=O)(=O)O)cc(S(=O)(=O)O)c(N)c2c1O	12.6 µM (active)	–
CC(=O)N[C@H]1[C@@H](O[C@@H](C)C(=O)O)[C@H](O)[C@H](CO)O[C@@H]1O	inactive	–
O=C1C(=O)N(Cc2ccc(Cl)c(Cl)c2)c2ccccc21	12.6 µM (active)	–
C#CCCCO/N=C1/C[C@@H](O)[C@@H](O)[C@@H]2[C@@H]3C(=O)N(C[C@@H]4CCCO4)C(=O)[C@H]3CC[C@H]12	–	-2.74% [at 11.4 µM]

SMILES	AC50	activity, negative = inhibition
C[C@@H](C[N+](C)(C)C)OC(N)=O	inactive	–
CN1CCN(CCCN2c3ccccc3Sc3ccc(Cl)cc32)CC1	1 µM (active) and 2.51 µM (active)	–
C#CCCCO/N=C1/C[C@@H](O)[C@@H](O)[C@@H]2[C@@H]3C(=O)N([C@@H](C)c4ccccc4)C(=O)[C@H]3CC[C@@H]12	–	-1.14% [at 11.4 µM]
O=C(O)/C=C\[C@H](O)c1ccc(Cl)cc1	inactive	–
CC(=O)OC1CCC(OC(C)=O)c2c1n([O-])c(C)c(C)[n+]2=O (stereo unspecified)	inactive	–
Cc1ccc(-c2csc(C(C#N)=C3CCCC3)n2)cc1	3.55 µM (active)	–
Nc1nc2c(c(=O)[nH]1)CN(c1ccc(S(N)(=O)=O)cc1)CN2	–	8.8% [at 2.29 µM]
CC1CSc2nc3sc4c(c3c(=O)n21)CCCC4 (stereo unspecified)	3.55 µM (active)	–
CON1C(=O)C(=O)N(OC)C2CCCCC21 (stereo unspecified)	inactive	–
COc1ccc(CNc2ncnc3ccc(-c4cccnc4)cc23)c(OC)c1	0.398 µM (active)	–
COc1ccccc1N1CCN(C(=O)/C=C/c2ccc3c(c2)OCO3)CC1	25.1 µM (active)	–
COc1cccc(CN2C(=O)N(C(C)C)C(N(O)C(=O)NC(C)C)C2(C)C)c1OC (stereo unspecified)	inactive	–
Cc1nc(Sc2ccccc2)c(C#N)cc1-c1ccccc1	1.26 µM (active)	–
COC(=O)[C@@]1(Cc2ccccc2)[C@H]2c3cc(C(=O)N4CCCC4)n(Cc4ccc(S(C)(=O)=O)cc4)c3C[C@H]2CN1C(=O)c1ccccc1	inactive	–
Cc1cc(NS(=O)(=O)c2ccc(NC(=O)CN3C(=O)c4ccccc4C3=O)cc2)nc(C)n1	inactive	–
O=C1CCCC=C1[C@@H](O)C1CCCCC1	–	-1.29% [at 11.4 µM]
Cc1cc(Nc2ccc(Cl)cc2)nc(N)n1	10 µM (active)	–
Cc1ccc2nc(Cc3ccc(N)cc3)[nH]c2c1	3.98 µM (active)	–
O=C1CCCC=C1[C@@H](O)COCc1ccccc1	–	-6.11% [at 11.4 µM]
COc1ccccc1CNc1ncnc2ccc(-c3ccccc3C#N)cc12	1.26 µM (active)	–
Cc1ccccc1-c1ccc2ncnc(N3CCNCC3)c2c1	3.16 µM (active)	–
O=C(O)c1sc2cc(C(F)(F)F)cnc2c1-c1ccccc1	inactive	–

SMILES	AC50	activity, negative = inhibition
Cc1nc2cnc(N3CCNCC3)nc2n(-c2ccccc2)c1=O	10 µM (active)	–
COC(=O)[C@@]1(Cc2ccc(OC)cc2)[C@H]2c3cc(C(=O)N4CCCC4)n(Cc4ccc(C(F)(F)F)nc4)c3C[C@H]2CN1C(=O)c1ccccc1	inactive	–
CO[C@@H]1/C=C\CC(=O)N[C@@H](C)C(=O)OC[C@@H](OC)[C@H](C)CCCC(=O)OC[C@H]1C	–	0.281% [at 11.4 µM]
O=S(=O)(c1ccccc1)c1cnc(-c2cccnc2)nc1-c1ccc(Cl)cc1Cl	8.91 µM (active)	–
Oc1ccc(-c2[nH]ncc2-c2ccc(Cl)cc2)c(O)c1	1.58 µM (active)	–
CCSc1nnc(NC(=O)Cc2ccccc2OC)s1	inactive	–
CN(C)c1ncc2nc(CCc3ccccc3)c(=O)n(Cc3cccs3)c2n1	1.58 µM (active)	–
Cc1nn(C)cc1CNC(=O)CCC(=O)O	inactive	–
Nc1ncnc(N(c2ccccc2)C2CCCCC2)c1[N+](=O)[O-]	inactive	–
CCCc1nnc(NC(=O)c2cccs2)s1	0.631 µM (active)	–
OCCSCc1ccccc1	–	-13% [at 11.4 µM]
CC1(C)CC2(CC(c3cccs3)c3cc(Cl)c(O)cc3O2)NC(=S)N1 (stereo unspecified)	inactive	–
Cc1cc(NC(=O)C2C3C(=O)N(Cc4ccc(Cl)cc4)C(C(=O)NC(C)(C)C)C34C=CC2(C)O4)no1 (stereo unspecified)	inactive	–
O=C(NCCc1ccccc1)C(=O)NCC1(c2ccccc2)CCCC1	inactive	–
ON(CCc1ccccn1)Cc1ccccc1	2.51 µM (active)	–
CC(C)(C)CC(C)(C)c1ccc(OCOCCOCCO)c(Cc2cc(C(C)(C)CC(C)(C)C)cc(Cc3cc(C(C)(C)CC(C)(C)C)ccc3OCOCCOCCO)c2OCOCCOCCO)c1	–	-3.71% [at 25.6 µM]
CN1CCN(c2ncc3nc(-c4cc(F)cc(F)c4)c(=O)n(CCc4ccccc4)c3n2)CC1	inactive	–
O=c1cnc2cnc(N3CCOCC3)nc2n1CCc1ccccc1	3.16 µM (active)	–
